Activity calls are given as the source filed them. Unless noted, no rule for the calls is given here.
Tests used:
[1] = HepG2 liver cancer cell viability effects, profiling panel, resazurin fluorescence, 24 h, PK04 Diversity Set (AID 1172); settings: higher = more signal; also: test concentration not given here
[2] = basal S. cerevisiae growth modulation, no modifier, primary screen, OD600, strain BY4716, 24 h, basal condition (AID 1173); settings: OD600, 24 h, higher = more signal, called active from +8 up or from −8 down
[3] = MM1S myeloma cell viability, profiling panel, resazurin fluorescence, basal, 24 h, PK04 Diversity Set (AID 1174); settings: higher = more signal, called active from +8 up or from −8 down;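 also: MM1S multiple myeloma cell line; test concentration not given here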
[4] = target: Dihydroorotate dehydrogenase (quinone), mitochondrial (Plasmodium falciparum (isolate 3D7)) (UniProt Q08210); experiment: PfDHODH enzyme inhibitors, primary screen, biochemical, C-terminal His tag, absorbance 600 nm (AID 1175); settings: DCIP absorbance 600 nm, higher = more signal, called active from +8 up or from −8 down;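 also: recombinant parasite enzyme with a five histidine tag at its C terminus; test concentration not given here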
Dihydroorotate dehydrogenase (quinone), mitochondrial (Plasmodium falciparum (isolate 3D7)), sequence (Q08210 whole entry, looked up): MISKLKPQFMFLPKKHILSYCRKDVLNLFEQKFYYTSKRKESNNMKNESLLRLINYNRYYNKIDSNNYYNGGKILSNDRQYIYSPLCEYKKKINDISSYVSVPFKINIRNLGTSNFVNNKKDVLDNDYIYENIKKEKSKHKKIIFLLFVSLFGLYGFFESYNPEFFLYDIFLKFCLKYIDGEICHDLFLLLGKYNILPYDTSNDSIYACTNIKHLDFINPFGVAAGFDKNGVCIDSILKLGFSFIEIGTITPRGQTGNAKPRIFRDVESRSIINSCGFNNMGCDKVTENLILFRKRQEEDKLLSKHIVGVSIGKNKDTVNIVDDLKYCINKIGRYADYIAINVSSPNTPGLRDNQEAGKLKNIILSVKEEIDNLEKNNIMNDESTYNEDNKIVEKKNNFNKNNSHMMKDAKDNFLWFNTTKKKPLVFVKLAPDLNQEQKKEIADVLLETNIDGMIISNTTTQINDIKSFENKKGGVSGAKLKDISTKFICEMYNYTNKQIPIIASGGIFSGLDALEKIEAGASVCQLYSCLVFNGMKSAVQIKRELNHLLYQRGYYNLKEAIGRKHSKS

[5] = P. aeruginosa biofilm formation inhibitors, primary screen, strain PAO1, LB-PBS medium, absorbance 600 nm (AID 1176); also: test concentration not given here; settings: P. aeruginosa PAO1 growth/biofilm, A600, 12 h; higher = more signal
[6] = S. cerevisiae RM11-1a growth modifiers, primary screen, strain RM11-1a, OD600, basal, 24 h (AID 1177); settings: OD600, 24 h, higher = more signal, called active from +8 up or from −8 down;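 also: cultures grown under basal conditions with no added stressor; test concentration not given here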
[7] = E. coli acrAB mutant growth effects, primary screen, E. coli filamentation inducers, strain DRC39, OD650, 24 h (AID 1178); settings: higher = more signal, called active from +8 up or from −8 down;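 also: growth measured as culture turbidity by optical density at 650 nm; test concentration not given here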
[8] = E. coli acrAB mutant growth effects, primary screen, E. coli filamentation inducers, strain DRC39, OD650, 48 h (AID 1179);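 also: screen aims at cell division blockers that make cells filament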; settings: E. coli DRC39 delta-acrAB growth, higher = more signal, called active from +8 up or from −8 down
[9] = RPMI8226 myeloma cell viability, profiling panel, resazurin fluorescence, basal, 24 h, PK04 Diversity Set (AID 1180); settings: higher = more signal;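 also: RPMI8826 multiple myeloma cell line at 5000 cells per well; test concentration not given here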
[10] = target: E3 ubiquitin-protein ligase XIAP (Homo sapiens) (UniProt P98170); experiment: XIAP binders, primary screen, biophysical, small-molecule microarray, fluorescence 635 nm (AID 1181); settings: small-molecule microarray binding, higher = more signal;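 also: score merges 667 nm emission and signal to noise over triplicate slides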
E3 ubiquitin-protein ligase XIAP (Homo sapiens), sequence (P98170 whole entry, looked up): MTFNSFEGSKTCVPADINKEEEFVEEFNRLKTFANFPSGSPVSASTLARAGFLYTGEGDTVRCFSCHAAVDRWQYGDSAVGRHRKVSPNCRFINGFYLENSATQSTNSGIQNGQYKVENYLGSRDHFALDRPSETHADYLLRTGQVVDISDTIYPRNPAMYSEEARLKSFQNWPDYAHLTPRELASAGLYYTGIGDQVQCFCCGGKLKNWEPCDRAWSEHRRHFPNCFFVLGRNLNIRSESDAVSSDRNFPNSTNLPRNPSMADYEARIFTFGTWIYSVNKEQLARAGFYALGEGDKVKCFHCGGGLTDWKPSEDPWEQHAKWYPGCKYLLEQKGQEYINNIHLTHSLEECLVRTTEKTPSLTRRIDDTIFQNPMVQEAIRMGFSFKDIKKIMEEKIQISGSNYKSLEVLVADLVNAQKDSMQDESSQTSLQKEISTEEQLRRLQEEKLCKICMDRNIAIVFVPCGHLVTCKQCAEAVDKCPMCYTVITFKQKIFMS

| Structure (SMILES) | z-score [1] | z-score [2] | z-score [3] | composite z-score [4] | z-score [5] | z-score [6] | z-score [7] | z-score [8] | z-score [9] | composite z-score [10] |
| --- | --- | --- | --- | --- | --- | --- | --- | --- | --- | --- |
| COCCOC(=O)N1C(=O)[C@@]2(c3cc(C#CC4=CCCCC4)ccc31)[C@H](c1ccccc1OCCO)N1[C@H](c3ccccc3)[C@H](c3ccccc3)OC(=O)[C@H]1[C@@H]2C(N)=O | -0.625 | -0.431 (inactive) | -2.78 (inactive) | -0.176 (inactive) | 1.06 (inactive) | 0.486 (inactive) | 0.484 (inactive) | -0.955 (inactive) | -5.01 | 0.126 |
| CC(c1ccccc1)C(O)C1C=CC2C(=O)N(c3ccccc3)C(=O)C2N1Nc1ccc(C#N)cc1 (stereo not given) | 0.142 | -0.0091 (inactive) | -1.24 (inactive) | -0.0432 (inactive) | 0.695 (inactive) | -0.977 (inactive) | 1.07 (inactive) | 1.83 (inactive) | -0.008 | 0.332 |
| CN(C)CCCC[C@@H]1NC(=O)[C@@H]2C[C@H](C(=O)NCCCCCCNC(=O)CS)[C@H](c3cccc(OCCO)c3)N2C1=O | -0.725 | -0.103 (inactive) | -0.196 (inactive) | -0.264 (inactive) | 0.268 (inactive) | -0.491 (inactive) | 0.303 (inactive) | 0.94 (inactive) | 0.117 | -0.0052 |
| C=CC[C@@]1(C(=O)O)N=C(c2ccc(OCCCO)cc2)O[C@@H]1c1ccccc1CN=[N+]=[N-] | 0.793 | -2.58 (inactive) | 0.747 (inactive) | -0.0013 (inactive) | -0.043 (inactive) | -0.534 (inactive) | 0.8 (inactive) | 0.302 (inactive) | 1.1 | 0.565 |
| COC(=O)[C@@]1(Cc2ccc(F)cc2)[C@H]2c3cc(C(=O)N(C)C)n(CCO)c3C[C@H]2CN1C(=O)c1ccccc1 | -0.359 | -0.092 (inactive) | -0.438 (inactive) | -0.844 (inactive) | 0.865 (inactive) | -0.251 (inactive) | -0.356 (inactive) | -0.0099 (inactive) | -0.0323 | 0.49 |
| CN(C)C(=O)[C@@]1(CCS(=O)(=O)c2ccccc2)N=C(c2ccc(OCCCO)cc2)O[C@H]1c1ccccc1N=[N+]=[N-] | -0.679 | 0.135 (inactive) | -0.517 (inactive) | -0.926 (inactive) | -0.0558 (inactive) | -0.241 (inactive) | -0.068 (inactive) | 0.0077 (inactive) | -1.68 | -0.0676 |
| CCCCC(O)C1C=CC2C(=O)NC(=O)C2N1Nc1ccc(Cl)cc1Cl (stereo not given) | -2.57 | -16.6 (active) | -2.26 (inactive) | -0.2 (inactive) | 0.546 (inactive) | -5.12 (inactive) | -0.818 (inactive) | -1.31 (inactive) | -2.01 | -0.272 |
| N#Cc1ccc(C(O)C2C=CC3C(=O)NC(=O)C3N2Nc2ccccn2)cc1 (stereo not given) | -1.62 | -0.055 (inactive) | -0.601 (inactive) | -0.127 (inactive) | 0.791 (inactive) | -1.57 (inactive) | 0.0007 (inactive) | 1.25 (inactive) | -0.353 | -0.0536 |
| C=CCC(OC(C)=O)[C@@H]1[C@@H](N(Cc2cccc3ccccc23)C(=O)c2ccc(C)cc2)c2cc(OCCCO)ccc2N1C(=O)c1ccc2ccccc2n1 (stereo not given in full) | 0.374 | -1.13 (inactive) | 0.36 (inactive) | -1.35 (inactive) | -0.877 (inactive) | -1.88 (inactive) | 0.257 (inactive) | 0.91 (inactive) | 0.78 | -0.0535 |
| COC(=O)[C@@]1(Cc2ccc(OC)cc2)[C@@H]2[C@@H](CC(=O)[C@H]2CC(=O)C(=O)N2CCCC2)CN1C(=O)c1ccccc1 | -0.437 | 0.442 (inactive) | -0.526 (inactive) | -0.448 (inactive) | 0.274 (inactive) | -0.148 (inactive) | -0.415 (inactive) | -0.394 (inactive) | -1.57 | -0.01 |
| COCCOC(=O)N1C(=O)[C@@]2(c3cc(C#CC4(O)CCCCCC4)ccc31)[C@H](c1ccc(OCCO)cc1)N1[C@H](c3ccccc3)[C@H](c3ccccc3)OC(=O)[C@H]1[C@@H]2C(N)=O | -0.776 | 0.581 (inactive) | -3.25 (inactive) | -0.259 (inactive) | 1.84 (inactive) | 1.89 (inactive) | -0.236 (inactive) | -0.635 (inactive) | -3.62 | -0.142 |
| CCOC(=O)C[C@H]1[C@H](OC(=O)c2cc3ccccc3oc2=O)[C@@H](NC(=O)C2CCCCC2)c2cc(OCCCO)ccc2N1C(=O)Cc1ccc(OC)cc1 | -0.715 | 0.0323 (inactive) | -0.176 (inactive) | 0.427 (inactive) | -0.234 (inactive) | -0.0196 (inactive) | -0.825 (inactive) | -1.1 (inactive) | -0.986 | 0.214 |
| COC(=O)c1ccc([C@H](NC(=O)c2ccccc2)[C@]2(C)C[C@H]2C2CCCCC2)cc1 | 0.38 | 1.28 (inactive) | 0.713 (inactive) | -0.256 (inactive) | 0.371 (inactive) | 0.832 (inactive) | -1 (inactive) | -0.768 (inactive) | 0.293 | -0.127 |
| CC(C)C(=C=CC[C@@H](O)c1ccc(OCCO)cc1)CCO | 1 | -3.28 (inactive) | 1.21 (inactive) | -2.88 (inactive) | 0.13 (inactive) | -1.17 (inactive) | 1.61 (inactive) | 1.52 (inactive) | 1.52 | -0.0645 |
| O=C1N(CCS(=O)(=O)c2ccccc2)c2ccccc2[C@@H]2OC(c3ccc(OCCCO)cc3)=N[C@]12CCS(=O)(=O)c1ccccc1 | 0.546 | 1.24 (inactive) | -0.0861 (inactive) | -0.038 (inactive) | 1.73 (inactive) | 1.8 (inactive) | 0.481 (inactive) | -0.468 (inactive) | -0.63 | -0.265 |
| CO[C@H]1O[C@H](CO)[C@@H](OC(=O)Nc2ccc(C(F)(F)F)cc2)[C@H](OC(=O)Nc2ccccc2-c2ccccc2)[C@@H]1OC(=O)Nc1ccccc1-c1ccccc1 | -0.889 | 0.28 (inactive) | -1.74 (inactive) | 0.0823 (inactive) | 0.77 (inactive) | 1.21 (inactive) | -1 (inactive) | 0.0484 (inactive) | -0.94 | -0.184 |
| C=C(CCCC)/C(=C/C[C@H](OC(C)=O)c1cccc(OCCO)c1)c1cc(C(=O)OC)ccc1OC | 2.33 | -0.456 (inactive) | 1.44 (inactive) | -0.989 (inactive) | 0.473 (inactive) | -0.515 (inactive) | 1.85 (inactive) | 1.34 (inactive) | 1.43 | -0.0297 |
| COCC1=C([C@H](O)CCc2ccccc2)[C@H](CO)n2c(=O)n(-c3ccccc3)c(=O)n2C1 | -0.236 | -3.02 (inactive) | 0.0444 (inactive) | -0.855 (inactive) | 0.188 (inactive) | -1.94 (inactive) | 1.19 (inactive) | 1.32 (inactive) | 0.113 | -0.0848 |
| COc1ccc(CCNC(=O)[C@@]2(Sc3ccc(C)cc3)CC(=O)N(C(C)C)[C@@H]2c2ccc(CO)cc2)cc1 | -0.335 | 0.748 (inactive) | -0.416 (inactive) | 0.557 (inactive) | 0.745 (inactive) | 1.06 (inactive) | -0.252 (inactive) | -0.602 (inactive) | -0.218 | 0.0132 |
| COCCOC(=O)N1C(=O)[C@@]2(c3ccccc31)[C@H](c1ccc(OCCO)cc1)N1[C@H](c3ccccc3)[C@H](c3ccccc3)OC(=O)[C@H]1[C@@H]2C(=O)N1CCN(c2ncccn2)CC1 | 0.19 | 1.03 (inactive) | -0.268 (inactive) | -0.0117 (inactive) | 1.89 (inactive) | 2.29 (inactive) | -0.441 (inactive) | -0.849 (inactive) | 0.603 | 0.0548 |
| C=CCC(OC(C)=O)[C@@H]1[C@@H](N(Cc2ccc(-c3ccccc3)cc2)C(=O)c2ccc(-c3ccccc3)cc2)c2cc(OCCCO)ccc2N1C(=O)c1ccc2ccccc2n1 (stereo not given in full) | 1.16 | -0.599 (inactive) | 1.3 (inactive) | -0.149 (inactive) | 0.149 (inactive) | -0.354 (inactive) | 0.348 (inactive) | 0.308 (inactive) | 1.13 | -0.0103 |
| CC#CCO[Si](C#CCCCCCC)(C(C)C)C(C)C | 0.296 | -9.54 (active) | 0.486 (inactive) | -0.487 (inactive) | 0.501 (inactive) | 0.0606 (inactive) | -0.0081 (inactive) | 0.448 (inactive) | 0.166 | -0.22 |
| COCCOC(=O)N1C(=O)[C@@]2(c3cc(C#CCC(C(=O)OC)C(=O)OC)ccc31)[C@H](C(=O)N1CCCCCCC1)[C@H]1C(=O)O[C@H](c3ccccc3)[C@H](c3ccccc3)N1[C@@H]2c1ccccc1OCCO | 0.194 | 0.63 (inactive) | 0.683 (inactive) | 0.256 (inactive) | 1.45 (inactive) | 1.62 (inactive) | -0.82 (inactive) | -1.29 (inactive) | 0.0277 | 0.212 |
| NC(=O)NCC#Cc1ccc2c(c1)[C@]1(C(=O)N2)[C@H](C(=O)Nc2nc3ccccc3s2)[C@H]2C(=O)O[C@H](c3ccccc3)[C@H](c3ccccc3)N2[C@@H]1c1ccc(OCCO)cc1 | 1.1 | 1.12 (inactive) | 0.365 (inactive) | -0.396 (inactive) | 3.99 (inactive) | 1.27 (inactive) | 0.426 (inactive) | -0.221 (inactive) | -0.271 | 0.013 |
| COCCOC(=O)N1C(=O)[C@@]2(c3ccccc31)[C@H](C(N)=O)[C@H]1C(=O)O[C@H](c3ccccc3)[C@H](c3ccccc3)N1[C@@H]2c1ccc(OCCO)cc1 | 1.35 | 1.75 (inactive) | 0.671 (inactive) | -0.525 (inactive) | -0.108 (inactive) | 1.96 (inactive) | 0.755 (inactive) | 0.094 (inactive) | 0.7 | 0.109 |
